# JMJD2E inh = JMJD2E (human) inhibition; actives 1.6% (n = 230,000); B2RXH2; JMJD2E catalytic domain, FDH-coupled NADH fluorescence (FDH is formaldehyde dehydrogenase); Potency, µM (highest dose often 57.1 µM), for the others: top-dose activity change, negative = inhibition, actives largely listed as inhibitors; active = well fitted inhibition curve with a large enough effect, not every such curve was filed as active; inconclusive = small, poorly fitted or top-dose-only effect, or another doubt; inactive = no such curve, though single readings can be large or run the other way;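 also: 0% = wells with enzyme and -100% = buffer wells without enzyme; nearly all actives have a fitted effect of over 50% in size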
# Target sequence (B2RXH2 1-337 limits assumed): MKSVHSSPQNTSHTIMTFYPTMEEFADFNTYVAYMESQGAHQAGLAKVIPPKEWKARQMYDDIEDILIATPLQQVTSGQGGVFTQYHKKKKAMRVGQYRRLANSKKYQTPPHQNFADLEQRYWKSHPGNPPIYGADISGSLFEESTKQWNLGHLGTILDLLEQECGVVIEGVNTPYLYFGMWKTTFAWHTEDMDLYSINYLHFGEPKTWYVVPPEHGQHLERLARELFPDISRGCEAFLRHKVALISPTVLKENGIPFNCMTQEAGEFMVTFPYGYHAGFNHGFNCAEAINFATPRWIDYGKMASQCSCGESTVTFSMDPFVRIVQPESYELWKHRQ
# ALDH1A1 inh = ALDH1A1 (human) enzyme inhibition. P00352. Purified ALDH1A1, NADH fluorescence, propionaldehyde substrate. Potency, µM (doses to about 75.3 µM), inactives show at the highest dose activity, negative = inhibition, usual class: inhibitors. actives 7.3% (n = 220,000). AID 1030; active = well fitted inhibition curve with a large enough effect, not every such curve was filed as active; inconclusive = small, poorly fitted or top-dose-only effect, or another doubt; inactive = no such curve, though single readings can be large or run the other way;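 also: plate controls were no enzyme wells and a reference inhibitor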
# Tau fibril ThT = inhibitors of human tau fibril formation, thioflavin T binding; Potency, µM (titrated, usually from 57.4 µM), for the others: at the highest dose activity, negative = inhibition, actives largely listed as inhibitors; recombinant tau K18 P301L, heparin-induced fibrillization, ThT fluorescence; P10636; actives 2.1% (n = 270,000); also: nearly all actives have a fitted effect of over 55% in size
# Target sequence (P10636 561-689 P618L limits assumed): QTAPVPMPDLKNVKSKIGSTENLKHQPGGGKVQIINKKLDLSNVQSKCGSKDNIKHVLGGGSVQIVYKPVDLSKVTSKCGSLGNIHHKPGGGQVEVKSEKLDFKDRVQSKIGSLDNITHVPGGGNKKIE
#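 Heparin-induced fibrillization of the P301L-mutant K18 repeat-domain fragment of human tau was followed by ThT binding in quantitative high-throughput format.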
# Tau FP inhib = tau fibrillization inhibition (FP); P10636; K18 P301L tau heparin fibrillization, Alexa594 FP, 6 h; Potency, µM (doses to about 57.7 µM), without a hit: at the top dose activity, negative = inhibition, hits mostly inhibitors; actives 0.39% (n = 280,000); AID 1468; also: nearly all actives have a fitted effect of over 55% in size
#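 Steps: dispense K18 P301L tau (15 uM plus 0.24 uM Alexa 594 tracer, final) in pH 7 sodium acetate; add compound; add heparin (20 uM final); incubate 6 hr, 37 C; add ThT (30 uM final); after 1 hr ambient, read FP.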
# HPGD block = blocks human HPGD enzyme activity; AID 894; purified HPGD, NADH fluorescence kinetic, PGE2 substrate; actives 4.3% (n = 150,000); Potency, µM, for the others: at the highest dose activity change, negative = inhibition, most hits filed as inhibitors; active = well fitted inhibition curve with a large enough effect, not every such curve was filed as active; inconclusive = small, poorly fitted or top-dose-only effect, or another doubt; inactive = no such curve, though single readings can be large or run the other way
# Target sequence (P15428 whole entry, looked up): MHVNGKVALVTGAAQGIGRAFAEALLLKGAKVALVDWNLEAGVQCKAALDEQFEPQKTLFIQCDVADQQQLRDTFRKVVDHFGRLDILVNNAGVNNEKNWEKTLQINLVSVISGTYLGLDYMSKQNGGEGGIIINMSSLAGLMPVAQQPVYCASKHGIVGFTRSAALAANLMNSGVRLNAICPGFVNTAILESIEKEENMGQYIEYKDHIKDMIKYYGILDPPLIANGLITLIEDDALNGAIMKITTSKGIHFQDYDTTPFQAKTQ
#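 20 nM HPGD preincubated 15 min at room temperature with compound in 50 mM Tris-HCl pH 8, 0.01% Tween 20. Started with 1 mM NAD+ and 30 uM prostaglandin E2; NADH fluorescence (360/450 nm) read 5 times over 30-s intervals, last minus first.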
# Tau fluor cs = counter-screen for tau fibril formation inhibitors; AID 1463; tau K18 P301L Alexa594 fluorescence, heparin fibrillization; actives 0.93% (n = 280,000); Potency, µM (doses to about 57.7 µM), for inactives: at the top dose activity change, negative = decrease; also: nearly all actives have a fitted effect of over 55% in size
#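 Human tau K18 P301L (15 uM unlabeled, 0.24 uM Alexa 594-labeled) in 100 mM sodium acetate pH 7 with 20 uM heparin, 6 hr at 37 C. ThT 30 uM added, 1 hr ambient; Alexa 594 FP and total fluorescence read at 555/632 nm.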
# Starred values were filed as active, the others as inactive; ? = inconclusive; . = no result shown; ! = not active in a repeat; [ ] = dose if it differs, or a comment. Sampled rows, rich in hits. Any-hit rate of the full collection: about 9.9%. Unless noted, calls follow the shape of the dose curve; as a rule, active = well fitted curve in the direction sought with a large enough effect; inconclusive = small, poorly fitted or top-dose-only effect, or another doubt; inactive = no such curve, though single readings can be large; an effect the other way counts as inactive or inconclusive. Unless noted, % is scaled to controls: 0 for no effect and ±100 for the full control effect; potency is read from the fitted curve at half-maximal effect.
SMILES,JMJD2E inh,ALDH1A1 inh,Tau fibril ThT,Tau FP inhib,HPGD block,Tau fluor cs
CC(/C=N/n1c(COc2ccccc2)n[nH]c1=S)=C\c1ccccc1,-1.5%,?,?,7.8%,5.62µM*,?
O=C(O)c1cc(S(=O)(=O)N2CCOCC2)ccc1N1CCOCC1,3.7%,-1.5%,-8.8%,3.7%,-0.6%,-3.2%
CN(c1ncc(C(F)(F)F)cc1Cl)n1cc(C(N)=O)c2ccccc2c1=O,-10.6%,25.1µM*,-8.9%,1.3%,-5.4%,-6.4%
Cn1nc(C(F)(F)F)cc1C(=O)NC1CCCCCC1,10.4%,9.1%,-4.2%,-1.6%,-7.9%,-2.6%
CCc1cccc2c1NC(=O)C2(O)CC(=O)c1cccs1 (stereo unspecified),1.8%,14.1µM*,1.4%,2.9%,.,3.8%
C[C@H]1COc2c(N3CCN(C)CC3)c(F)cc3c(=O)c(C(=O)NCc4ccco4)cn1c23,?,?,-3.0%,-6.3%,-18.4%,-5.2%
CSc1ccc(CCNC(=O)c2ccc3c(c2)nc2n3CCC(C)C2)cc1 (stereo unspecified),.,.,?,-2.3%,.,-6.4%
COCc1nnc(SCC(=O)Nc2cccc(Cl)c2C)n1-c1ccccc1,3.2%,2.1%,-1.5%,4.2%,-8.8%,-6.7%
COC(=O)c1ccc(CCc2cc(O)ccc2O)cc1,.,0.631µM*,.,.,0.398µM*,.
Nc1nc(N)[n+]([O-])c(N)c1NCO,.,9.2%[13.5 µM],.,.,-9.0%,.
CC(=O)c1cccc(NC(=S)NC(=O)c2cccc(Cl)c2)c1,-4.2%,20µM*,-16.6%,-4.6%,?,-16.6%
NC(=O)CCN1CCCCC1,-15.5%,3.5%,2.7%,5.1%,.,-1.2%
COc1cccc(C2C3=C(Nc4[nH]n(-c5ccccc5)c(=O)c42)c2ccccc2C3=O)c1 (stereo unspecified),7.0%,20µM*,5.01µM*,-0.3%,-15.1%,?
CC(=O)NS(=O)(=O)c1ccc(NC(=O)/C=C/c2ccc(C)o2)cc1,?,12.6µM*,?,?,.,-4.8%
CC(=O)c1nc(N2C(=O)CC(Cc3ccccc3)C2=O)sc1C (stereo unspecified),6.7%,-1.9%,-0.2%,0.9%,28.2µM*,-0.9%
COc1ccc(CNC(=O)c2cc(-c3ccc(Cl)cc3)n[nH]2)cc1,.,.,3.7%,?,.,-2.5%
COc1ccc(N/N=C(C)/C(=N/O)C(=O)Nc2ccccc2)cc1,-0.1%,14.1µM*,?,16.5%,.,-11.0%
COc1ccc(N2C(=O)C(Cl)=C(Nc3ccccc3O)C2=O)cc1,-5.2%,15.8µM*,10µM*,?,14.1µM*,?
Cc1ccc(C(CC(=O)O)Nc2nc(N3CCOCC3)nc(N3CCOCC3)n2)cc1 (stereo unspecified),?,3.9%,-8.6%,-4.0%,0.6%,-5.1%
Cc1nc(Nc2ccc(Cl)cc2)cc(-c2ccccc2)n1,.,.,21.1%,28.2µM*,.,12.6µM*[quencher]
Cc1ccc(OCC(=O)Nc2nnc(S(=O)(=O)N3c4ccccc4CC3C)s2)cc1 (stereo unspecified),.,.,?,5.0%,.,-29.2%
Cc1ccc(C)c(-n2nnnc2Sc2nnnn2-c2ccccc2)c1,4.2%,22.4µM*,-0.4%,5.7%,-7.1%,-2.4%
O=C(NCCc1ccccc1)c1nc2c(nnn2Cc2ccccc2Cl)c(=O)[nH]1,2.5%,12.4%,-6.0%,5.4%,7.94µM*,2.5%
CCn1nc(C)c(NC(=O)c2cnn3c(C(F)F)cc(-c4ccccc4)nc23)c1C,2.8%,-10.9%,-1.8%,6.7%,.,4.5%[2.34 µM]
CCOc1ccc(CN(CCc2ccc3c(c2)OCO3)Cc2cc(OC)c(OC)cc2OC)cc1,.,.,-9.4%,3.6%,.,-26.7%
SMILES,JMJD2E inh,ALDH1A1 inh,Tau fibril ThT,Tau FP inhib,HPGD block,Tau fluor cs
COc1ccc(Cl)cc1NC(=O)NCCc1c(C)nn(C)c1C,.,.,-4.4%,2.5%,.,-2.8%
O=C(CSc1nnc(-c2ccc(O)cc2)o1)Nc1ccc2c(c1)OCCO2,0.9%,-0.4%,-15.3%,-2.3%,-3.6%,-21.2%
CC12CCC(C(=O)N(CC(O)CN3CCCCCC3)C1=O)C2(C)C (stereo unspecified),9.5%,6.2%,-1.8%,-1.3%,1.1%,-0.4%
O=C(OCC(=O)N1CCCCC1)c1cc(NS(=O)(=O)c2ccc(Cl)c([N+](=O)[O-])c2)ccc1O,-1.6%,-4.9%,0.3%,2.4%,8.91µM*,-1.7%
COc1ccc(NCc2ccc(OC)c(OC)c2)cc1,?,28.2µM*,?,-2.7%,-11.7%,-24.0%
O=S(=O)(NCC(c1ccccc1)N1CCNCC1)c1ccc(Cl)cc1 (stereo unspecified),17.5%,8.91µM*,-7.0%,-1.5%,-17.9%,-5.4%
C/C(CCC(=O)OC[C@@H]1O[C@H](C#Cc2ccccc2)C=C[C@@H]1Oc1ccc(C)cc1)=N/OC[C@@H](C)[C@H](OCc1ccccc1)C(C)C,.,-0.8%[13.5 µM],-8.7%[11.5 µM],3.7%[11.6 µM],.,-3.8%[11.6 µM]
CC(C)(C)NC(=O)c1ccc2c(c1)N(CC(=O)N1CCN(c3ccccc3F)CC1)C(=O)C(C)(C)O2,5.9%,14.1µM*,-3.9%,7.1%,-6.3%,5.2%
O=C(CCCCCN1C(=O)c2ccccc2C1=O)Nc1ccc(F)cc1,5.6%,?,1.1%,-0.4%,17.8µM*,-9.9%
COc1cccc(/C=N\NC(=O)Cn2nnc3ccccc32)c1O,28.2µM*,10.4%,-1.4%,3.1%,.,1.4%
CCOC(=O)N1CCC(N2Cc3cccc(C(=O)NCc4ccccc4OC)c3C2=O)CC1,4.5%,5.5%,-10.2%,-2.4%,-11.3%,-1.0%
CCN1C(=O)c2ccc(C(=O)Nc3nccs3)cc2C1=O,1.3%,4.47µM*,-7.6%,9.3%,-8.4%,9.7%
Cc1cc(C)n(C(=O)c2cc3c(s2)CCCC3)n1,-0.4%,20µM*,-7.3%,-2.4%,-17.8%,-6.3%
O=C(NNC(=S)Nc1ccccc1)NNC(=S)Nc1ccccc1,-13.8%,?,4.9%,2.5%,.,5.9%
CCN(Cc1ccccc1)C(=O)C1CCC(CNc2c(N3CCOCC3)c(=O)c2=O)CC1 (stereo unspecified),3.7%,-0.4%,0.3%,-4.1%,25.1µM*,-4.4%
CC(C)(C)OC(=O)N1CCC(c2c(C(=O)NCc3ccc4c(c3)OCO4)cnn2-c2ccc(F)cc2F)CC1,.,.,-8.5%,-0.6%,.,-11.1%
COc1ccc(N2CCN(C(=O)CCS(=O)(=O)c3cc4c(cc3Cl)NC(=O)CO4)CC2)cc1,.,.,6.7%,-15.6%,.,-18.9%
O=c1c2ccccc2[nH]c(=S)n1Cc1ccc2c(c1)OCO2,4.4%,4.3%,-2.0%,-3.6%,.,-12.2%

# Screens deposited in PubChem BioAssay by National Center for Advancing Translational Sciences (NCATS).
